# Measured values: ChEMBL document CHEMBL1961873, “Compounds: GSK PKIS; Assays: Nanosyn kinase panel” (2012)
# Assays:
# [1] = biological target: T1, Serine/threonine-protein kinase TBK1 (Homo sapiens) (UniProt Q9UHD2); settings: at 1 µM;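 also: values are mean inhibition of TBK1, screened as part of the GSK published kinase inhibitor set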
# T1 sequence (whole entry): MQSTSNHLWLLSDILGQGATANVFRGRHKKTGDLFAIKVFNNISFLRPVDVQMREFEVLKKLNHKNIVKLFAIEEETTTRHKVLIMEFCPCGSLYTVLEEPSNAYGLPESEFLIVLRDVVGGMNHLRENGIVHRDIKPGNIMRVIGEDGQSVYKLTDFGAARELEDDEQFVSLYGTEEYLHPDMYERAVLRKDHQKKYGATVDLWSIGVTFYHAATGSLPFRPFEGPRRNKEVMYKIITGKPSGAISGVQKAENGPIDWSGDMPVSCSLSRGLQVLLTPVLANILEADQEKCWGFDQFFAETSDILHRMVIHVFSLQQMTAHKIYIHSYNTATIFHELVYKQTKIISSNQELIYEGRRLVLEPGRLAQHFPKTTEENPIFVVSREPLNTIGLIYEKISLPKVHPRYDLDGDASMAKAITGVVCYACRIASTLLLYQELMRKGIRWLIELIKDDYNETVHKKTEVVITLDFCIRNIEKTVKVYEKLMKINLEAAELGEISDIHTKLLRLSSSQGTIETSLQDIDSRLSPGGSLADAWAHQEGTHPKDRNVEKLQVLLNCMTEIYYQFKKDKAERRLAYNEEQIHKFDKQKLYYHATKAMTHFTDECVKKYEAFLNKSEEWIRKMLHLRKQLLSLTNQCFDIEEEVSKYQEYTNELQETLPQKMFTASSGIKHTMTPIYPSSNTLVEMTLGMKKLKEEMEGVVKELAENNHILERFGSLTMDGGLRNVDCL
# [2] = biological target: T2, Testis-specific serine/threonine-protein kinase 1 (Homo sapiens) (UniProt Q9BXA7); settings: at 0.1 µM
# T2 sequence (whole entry): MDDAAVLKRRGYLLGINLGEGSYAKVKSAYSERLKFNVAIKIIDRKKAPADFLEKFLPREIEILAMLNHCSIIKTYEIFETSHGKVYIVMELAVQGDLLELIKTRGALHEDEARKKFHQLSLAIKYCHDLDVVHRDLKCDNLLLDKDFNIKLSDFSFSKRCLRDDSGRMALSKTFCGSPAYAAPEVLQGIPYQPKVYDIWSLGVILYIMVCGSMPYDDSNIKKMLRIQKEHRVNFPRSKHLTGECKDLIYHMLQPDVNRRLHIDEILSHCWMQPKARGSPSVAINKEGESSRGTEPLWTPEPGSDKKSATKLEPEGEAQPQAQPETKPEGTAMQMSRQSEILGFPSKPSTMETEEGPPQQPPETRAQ
# [3] = biological target: T2, Testis-specific serine/threonine-protein kinase 1 (Homo sapiens); settings: at 1 µM
# [4] = biological target: T3, Testis-specific serine/threonine-protein kinase 2 (Homo sapiens) (UniProt Q96PF2); settings: at 0.1 µM
# T3 sequence (whole entry): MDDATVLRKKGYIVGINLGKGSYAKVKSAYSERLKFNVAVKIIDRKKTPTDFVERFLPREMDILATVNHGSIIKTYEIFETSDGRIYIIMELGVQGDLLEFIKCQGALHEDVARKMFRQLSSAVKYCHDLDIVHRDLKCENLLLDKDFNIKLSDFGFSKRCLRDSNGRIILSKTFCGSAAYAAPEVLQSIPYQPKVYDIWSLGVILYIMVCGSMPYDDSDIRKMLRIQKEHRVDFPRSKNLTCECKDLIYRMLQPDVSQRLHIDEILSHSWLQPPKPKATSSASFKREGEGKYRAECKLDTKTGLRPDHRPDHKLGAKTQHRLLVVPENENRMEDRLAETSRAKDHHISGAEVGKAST
# [5] = biological target: T3, Testis-specific serine/threonine-protein kinase 2 (Homo sapiens); settings: at 1 µM
# [6] = biological target: Casein kinase I isoform alpha (Homo sapiens) (UniProt P48729); settings: at 0.1 µM
# Casein kinase I isoform alpha (Homo sapiens), sequence (P48729 2-337 limits assumed): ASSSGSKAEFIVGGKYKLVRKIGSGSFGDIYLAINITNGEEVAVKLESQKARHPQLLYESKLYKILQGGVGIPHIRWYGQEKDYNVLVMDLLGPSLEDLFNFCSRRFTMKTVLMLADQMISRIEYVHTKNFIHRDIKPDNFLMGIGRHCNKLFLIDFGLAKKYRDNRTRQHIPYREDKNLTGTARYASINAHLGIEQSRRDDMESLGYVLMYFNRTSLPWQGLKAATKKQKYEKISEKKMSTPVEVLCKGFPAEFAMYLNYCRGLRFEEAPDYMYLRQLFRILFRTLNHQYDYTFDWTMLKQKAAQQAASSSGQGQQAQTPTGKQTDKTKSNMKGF
# [7] = biological target: Casein kinase I isoform alpha (Homo sapiens) (UniProt P48729); settings: at 1 µM
# [8] = biological target: Casein kinase I isoform gamma-1 (Homo sapiens) (UniProt Q9HCP0); settings: at 0.1 µM
# Casein kinase I isoform gamma-1 (Homo sapiens), sequence (Q9HCP0 whole entry, looked up, canonical isoform): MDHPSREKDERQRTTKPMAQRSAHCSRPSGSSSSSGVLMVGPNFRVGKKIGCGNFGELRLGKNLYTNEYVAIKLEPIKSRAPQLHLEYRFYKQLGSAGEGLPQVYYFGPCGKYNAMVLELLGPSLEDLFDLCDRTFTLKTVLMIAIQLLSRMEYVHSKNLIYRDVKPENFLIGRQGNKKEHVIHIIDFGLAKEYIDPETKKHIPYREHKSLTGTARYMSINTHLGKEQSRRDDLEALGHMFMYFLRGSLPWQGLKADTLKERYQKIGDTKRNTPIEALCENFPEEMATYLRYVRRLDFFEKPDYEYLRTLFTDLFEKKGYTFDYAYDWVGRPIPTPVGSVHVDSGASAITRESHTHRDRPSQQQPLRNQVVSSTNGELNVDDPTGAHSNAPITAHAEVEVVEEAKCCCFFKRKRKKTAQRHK
# [9] = biological target: Casein kinase I isoform gamma-1 (Homo sapiens) (UniProt Q9HCP0); settings: at 1 µM
# [10] = biological target: Casein kinase I isoform gamma-2 (Homo sapiens) (UniProt P78368); settings: at 0.1 µM
# Casein kinase I isoform gamma-2 (Homo sapiens), sequence (P78368 whole entry, looked up, canonical isoform): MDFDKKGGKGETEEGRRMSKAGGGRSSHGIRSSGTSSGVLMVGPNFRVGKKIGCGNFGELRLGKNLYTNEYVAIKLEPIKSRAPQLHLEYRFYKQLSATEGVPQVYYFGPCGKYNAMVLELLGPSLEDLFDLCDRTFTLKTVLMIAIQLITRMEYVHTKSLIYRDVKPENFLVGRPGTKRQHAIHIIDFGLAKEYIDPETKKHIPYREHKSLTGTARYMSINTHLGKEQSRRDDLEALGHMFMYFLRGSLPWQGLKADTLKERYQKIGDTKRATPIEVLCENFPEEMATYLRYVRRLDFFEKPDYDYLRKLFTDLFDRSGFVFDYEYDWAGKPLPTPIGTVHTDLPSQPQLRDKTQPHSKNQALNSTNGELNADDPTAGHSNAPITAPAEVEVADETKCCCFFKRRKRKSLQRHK
# [11] = biological target: Casein kinase I isoform gamma-2 (Homo sapiens) (UniProt P78368); settings: at 1 µM
# [12] = biological target: Casein kinase I isoform gamma-3 (Homo sapiens) (UniProt Q9Y6M4); settings: at 0.1 µM
# Casein kinase I isoform gamma-3 (Homo sapiens), sequence (Q9Y6M4 whole entry, looked up, canonical isoform): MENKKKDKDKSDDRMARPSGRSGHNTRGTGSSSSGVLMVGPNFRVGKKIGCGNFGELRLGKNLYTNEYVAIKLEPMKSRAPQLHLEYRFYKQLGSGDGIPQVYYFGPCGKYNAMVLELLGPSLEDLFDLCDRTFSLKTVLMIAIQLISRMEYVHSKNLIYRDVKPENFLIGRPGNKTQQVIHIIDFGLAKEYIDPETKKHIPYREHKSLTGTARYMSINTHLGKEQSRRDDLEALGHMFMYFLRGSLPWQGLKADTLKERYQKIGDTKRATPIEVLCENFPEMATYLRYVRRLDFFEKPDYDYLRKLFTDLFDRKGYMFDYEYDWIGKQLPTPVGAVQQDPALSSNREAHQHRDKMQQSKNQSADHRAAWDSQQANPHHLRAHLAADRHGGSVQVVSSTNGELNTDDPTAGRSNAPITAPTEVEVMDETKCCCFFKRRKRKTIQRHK
# [13] = biological target: Casein kinase I isoform gamma-3 (Homo sapiens) (UniProt Q9Y6M4); settings: at 1 µM
# [14] = biological target: Cyclin-dependent kinase 1 (Homo sapiens) (UniProt P06493); settings: at 0.1 µM
# Cyclin-dependent kinase 1 (Homo sapiens), sequence (P06493 whole entry, looked up): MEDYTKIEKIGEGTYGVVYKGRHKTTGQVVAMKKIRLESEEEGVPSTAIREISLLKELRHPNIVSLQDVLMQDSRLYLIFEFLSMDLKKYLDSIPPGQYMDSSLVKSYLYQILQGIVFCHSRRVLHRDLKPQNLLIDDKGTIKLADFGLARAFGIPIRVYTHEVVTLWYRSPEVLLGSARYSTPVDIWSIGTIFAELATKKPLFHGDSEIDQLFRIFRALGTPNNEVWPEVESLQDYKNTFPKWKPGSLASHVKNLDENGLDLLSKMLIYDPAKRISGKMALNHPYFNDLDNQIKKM
# [15] = biological target: Cyclin-dependent kinase 1 (Homo sapiens) (UniProt P06493); settings: at 1 µM
# [16] = biological target: Cyclin-dependent kinase 2 (Homo sapiens) (UniProt P24941); settings: at 0.1 µM
# [17] = biological target: Cyclin-dependent kinase 2 (Homo sapiens) (UniProt P24941); settings: at 1 µM
# [18] = biological target: Cyclin-dependent kinase 2 (Homo sapiens) (UniProt P24941); settings: at 0.1 µM; remark: listed apart in the source
# [19] = biological target: Cyclin-dependent kinase 2 (Homo sapiens) (UniProt P24941); settings: at 1 µM; remark: listed apart in the source
# [20] = biological target: CDK3/Cyclin E (Homo sapiens) (UniProt P24864+Q00526); settings: at 0.1 µM;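 also: reported percentages are mean inhibition values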
# CDK3/Cyclin E (Homo sapiens), sequence (P24864 whole entry, looked up): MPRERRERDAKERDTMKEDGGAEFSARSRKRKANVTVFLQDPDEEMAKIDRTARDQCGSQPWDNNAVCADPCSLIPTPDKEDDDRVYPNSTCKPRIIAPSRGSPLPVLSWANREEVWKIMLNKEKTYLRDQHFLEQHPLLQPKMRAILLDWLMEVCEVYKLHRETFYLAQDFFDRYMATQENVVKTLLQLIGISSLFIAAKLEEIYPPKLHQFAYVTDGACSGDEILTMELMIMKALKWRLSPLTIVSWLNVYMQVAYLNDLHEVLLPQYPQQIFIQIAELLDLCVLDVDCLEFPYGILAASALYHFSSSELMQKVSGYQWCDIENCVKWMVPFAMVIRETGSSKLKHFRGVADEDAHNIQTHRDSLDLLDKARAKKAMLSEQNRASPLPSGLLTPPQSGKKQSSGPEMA
# CDK3/Cyclin E (Homo sapiens), sequence (Q00526 whole entry, looked up): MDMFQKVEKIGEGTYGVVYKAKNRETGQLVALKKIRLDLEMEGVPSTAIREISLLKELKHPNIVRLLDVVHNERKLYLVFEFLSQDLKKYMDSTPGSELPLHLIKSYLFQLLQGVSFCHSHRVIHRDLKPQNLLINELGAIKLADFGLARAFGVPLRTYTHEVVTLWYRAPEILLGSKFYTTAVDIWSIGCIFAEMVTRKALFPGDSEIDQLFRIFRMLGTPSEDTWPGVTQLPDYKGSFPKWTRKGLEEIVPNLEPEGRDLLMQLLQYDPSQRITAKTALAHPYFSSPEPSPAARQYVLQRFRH
Compound,inhibition [1],inhibition [2],inhibition [3],inhibition [4],inhibition [5],inhibition [6],inhibition [7],inhibition [8],inhibition [9],inhibition [10],inhibition [11],inhibition [12],inhibition [13],inhibition [14],inhibition [15],inhibition [16],inhibition [17],inhibition [18],inhibition [19],inhibition [20]
CC(C)=Cc1cccc2c1/C(=N/Nc1ccc(S(N)(=O)=O)cc1)C(=O)N2,26.3%,1.27%,2.47%,0.49%,0.88%,6.16%,2.83%,0.52%,1.12%,1.67%,0.64%,-0.08%,2.43%,28.7%,69.7%,103%,92.4%,74.1%,79.3%,68.5%
CCn1c(-c2nonc2N)nc2cncc(C(=O)N3CCNCC3)c21,5.51%,4.82%,5.83%,2.4%,3.03%,6.74%,9.8%,5.02%,6.64%,4.43%,4.57%,3.46%,3.18%,2.63%,1.24%,3.94%,2.62%,3.71%,3.23%,-1.18%
CCCN1CCC(Oc2cc(Nc3nc(Nc4cccc(F)c4C(N)=O)c4cc[nH]c4n3)c(OC)cc2Cl)CC1,2.35%,21.3%,57.3%,7.49%,26.8%,0.93%,12.1%,-0.95%,8.29%,-0.58%,6.61%,-0.08%,20.9%,-0.34%,0.53%,1.48%,5.95%,-0.16%,0.71%,0.11%
NC(=O)c1ccc(-c2nc(-c3ccccn3)c(-c3ccc4c(c3)OCO4)[nH]2)cc1,2.25%,2.68%,0.88%,1.76%,0.84%,13.1%,48.5%,1.97%,4.22%,1.5%,3.29%,1.05%,5.91%,0.26%,2.49%,,,,,3.35%
Cc1cc(O)cc(C)c1/C=C/c1cncc(-c2nn[nH]n2)c1,5.41%,2.79%,2.61%,1.18%,0.73%,7.75%,10.6%,1.82%,3.8%,0.59%,3.73%,-0.15%,1.13%,-2.89%,-3.31%,-1.42%,2.36%,0.42%,0.7%,2.82%
COc1cc2ncn(-c3cc(OCc4ccccc4C(F)(F)F)c(C(N)=O)s3)c2cc1OC,13.6%,2.93%,6.32%,2.18%,2.55%,1.38%,3.61%,0.9%,2.06%,,1.15%,-0.01%,1.63%,-4.16%,-1.4%,-2.45%,1.5%,0.41%,4.83%,-1.21%
Cc1cccc(-c2n[nH]cc2-c2ccc3ncccc3n2)n1,-2.11%,0.8%,0.75%,-0.09%,1.08%,1.85%,1.42%,0.4%,1.1%,0.55%,0.49%,0.08%,1.59%,0.3%,2.06%,0.57%,-1.61%,0.23%,0.63%,0.85%
CCN1CCC(CC(=O)Nc2n[nH]c3nc(-c4cccs4)c(Br)cc23)CC1,1.1%,-1.56%,-1.9%,-1.62%,-1.24%,0.63%,-0.71%,-2.56%,-1.74%,-1.74%,-0.99%,-2.3%,0.47%,0.69%,5%,0.61%,6.41%,-0.6%,5.24%,-0.39%
Fc1cccc(COc2ccc(Nc3ncnc4sc(-c5cccs5)cc34)cc2Cl)c1,2.3%,0.6%,1.28%,0.22%,0%,-0.37%,2.33%,0.39%,-0.08%,0.42%,0.26%,-0.15%,0.1%,0.75%,1.12%,-0.17%,1.85%,3.98%,2.92%,-0.06%
c1cnn2ncc(-c3ccnc(Nc4ccc5c(c4)OCCO5)n3)c2c1,23.9%,4.39%,18.1%,2.63%,4.19%,9.95%,44.9%,4.47%,22.1%,7.95%,46.9%,6.57%,38%,71.3%,92.9%,65.5%,86.1%,73.6%,,36.9%
COc1ccc(-c2coc3ncnc(N)c23)cc1,7.65%,4.08%,3.27%,1.1%,0.95%,6.3%,4.04%,4.29%,4.94%,4.25%,6.12%,3.42%,5.14%,1.77%,3.58%,2.89%,0.12%,6.07%,7.82%,4.84%
CCn1c(-c2nonc2N)nc2cncc(C(=O)N3CC[C@H](N)C3)c21,19.7%,7.36%,18.9%,3.56%,5.01%,,,3.59%,4.35%,3.12%,3.73%,2.49%,2.9%,0.41%,,2.14%,-1.11%,2.3%,5.5%,5.34%
COc1ccc(COc2ccc(Cc3cnc(N)nc3N)cc2OC)cc1,2.86%,0.44%,-1.27%,-0.95%,-0.65%,0.49%,0.48%,-0.8%,-0.45%,-2.36%,0.05%,-0.67%,0.85%,1.89%,1.42%,,,,,2.3%
NS(=O)(=O)c1ccc(N/N=C2\C(=O)Nc3ccc(C(=O)NCCc4c[nH]cn4)cc32)cc1,26.8%,6.64%,11.2%,3.37%,1.67%,9.71%,8.41%,4.44%,9.85%,3.01%,9.23%,5.54%,16.4%,30.1%,76.1%,,,,,26.9%
